# About 14,000 (4.5%) of roughly 310,000 compounds showed an effect of 50% or more. The effect is printed as a negative number. Shown is part of a subset that was picked to be rich in strong results.
# Molecular target: human ether-à-go-go-related gene (hERG) potassium channel (human, UniProt Q12809)
# Experiment: primary screen, population patch clamp on CHO cells stably expressing hERG; higher = less effect of the substance
# 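Note: peak tail current of the secondary pulse compared with the same well before compound.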
# Chain of human ether-à-go-go-related gene (hERG) potassium channel (Q12809 whole entry, looked up): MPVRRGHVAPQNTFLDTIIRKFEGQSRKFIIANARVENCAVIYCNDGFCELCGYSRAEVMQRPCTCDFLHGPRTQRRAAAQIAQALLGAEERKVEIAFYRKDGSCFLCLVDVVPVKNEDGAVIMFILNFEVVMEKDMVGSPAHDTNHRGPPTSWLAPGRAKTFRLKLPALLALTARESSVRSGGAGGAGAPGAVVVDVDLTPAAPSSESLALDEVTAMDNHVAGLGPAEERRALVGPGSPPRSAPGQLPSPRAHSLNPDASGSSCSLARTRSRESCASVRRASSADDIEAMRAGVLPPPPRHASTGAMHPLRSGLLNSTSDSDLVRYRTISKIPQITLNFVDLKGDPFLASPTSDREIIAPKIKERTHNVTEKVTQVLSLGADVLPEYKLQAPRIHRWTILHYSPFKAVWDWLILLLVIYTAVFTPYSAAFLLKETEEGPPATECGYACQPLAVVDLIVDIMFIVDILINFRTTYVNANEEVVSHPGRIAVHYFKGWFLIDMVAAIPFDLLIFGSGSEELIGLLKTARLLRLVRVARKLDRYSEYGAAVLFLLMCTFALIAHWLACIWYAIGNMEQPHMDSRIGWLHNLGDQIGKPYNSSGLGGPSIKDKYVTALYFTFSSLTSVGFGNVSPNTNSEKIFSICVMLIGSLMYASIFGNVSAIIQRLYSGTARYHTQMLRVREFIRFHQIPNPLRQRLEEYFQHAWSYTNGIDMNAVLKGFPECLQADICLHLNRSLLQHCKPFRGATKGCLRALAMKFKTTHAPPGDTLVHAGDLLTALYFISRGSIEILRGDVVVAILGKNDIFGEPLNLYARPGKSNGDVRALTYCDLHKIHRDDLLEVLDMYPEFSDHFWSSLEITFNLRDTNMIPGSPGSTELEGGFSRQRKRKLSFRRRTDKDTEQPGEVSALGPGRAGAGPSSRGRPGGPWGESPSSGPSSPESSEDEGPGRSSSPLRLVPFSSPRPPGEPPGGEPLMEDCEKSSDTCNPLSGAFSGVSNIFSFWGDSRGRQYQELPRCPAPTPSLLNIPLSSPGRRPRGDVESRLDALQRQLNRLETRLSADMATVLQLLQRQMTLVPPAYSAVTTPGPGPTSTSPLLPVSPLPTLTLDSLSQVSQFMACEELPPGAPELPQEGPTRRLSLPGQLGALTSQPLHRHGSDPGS
row,SMILES,"hERG current change (%, negative = inhibition) at 10uM [%]"
1,CC(C)N(CCNS(=O)(=O)c1ccc(Cl)cc1)C(C)C.Cl,-28.1
2,O=C(Cc1ccccc1[N+](=O)[O-])Nc1ccc2c(c1)OCO2,-40.1
3,COc1cc(Cl)cc(CN2CCC(CCC(=O)NC3CC3)CC2)c1OC,-20.8
4,CCOC(=O)c1[nH]c2ccc(F)cc2c1NC(=O)CN1CCc2cc(OC)c(OC)cc2C1,-0.0862
5,COc1ccc(-c2onc(C)c2-c2cnn(-c3ccccc3)c2)c(O)c1,3.71
6,CCOc1ccccc1NC(=O)CSc1nnnn1Cc1ccccc1,-40.5
7,CCOC(=O)CSC1=NC(=O)/C(=C\c2ccc(OC(C)=O)cc2)S1,13.1
8,O=C(CC1C(=O)NCCN1Cc1ccoc1)NCc1cccc(OC(F)(F)F)c1 (centres unmarked),1.19
9,Cc1ccc(/C(O)=C2/C(=O)C(=O)N(Cc3ccco3)C2c2cccs2)cc1 (centres unmarked),-8.53
10,CSCC(C)N1CCC(CCC(=O)NC2CC2)CC1 (centres unmarked),-18.1
11,CC(C)C(NC(=O)c1ccccc1)C(=O)N1CCN(C/C=C/c2ccccc2)CC1 (centres unmarked),-41.2
12,Cn1nnnc1SCc1cc(=O)[nH]c2ccccc12,2.31
13,COc1ccc(C(C)=O)cc1CN1C(=O)C(C)N(c2ccc(C)cc2)C1=O (centres unmarked),-25.4
14,Cc1cc(NC(=O)COC(=O)[C@@H](NS(=O)(=O)c2ccccc2)C(C)C)no1,-7.67
15,COC(=O)CCCC1=CC2=CC(=O)C(C)(OC(=O)c3cnc4ccccc4n3)C(=O)C2=CO1 (centres unmarked),7.07
16,COc1cccc(CN2CCc3ccc(NC(=O)CCc4ccc(C)cc4)cc3C2)c1O,-52.2
17,CCC(=O)OC1(C)C(=O)C2=COC(c3ccc(OC)cc3)=CC2=C(Br)C1=O (centres unmarked),1.2
18,Cc1cccc(/C(N)=N/OC(=O)c2ccc(Cl)cc2Cl)c1,8.46
19,CC1CCN(C(=O)CN(c2ccccc2)S(=O)(=O)N(C)C)CC1,14.2
20,Cc1ccc(C(=O)NCCCN2CCOCC2)o1,30.3
21,CSc1nc([O-])cc(=O)n1-c1ccc(F)cc1.[K+],2.86
22,CCN(CC)CCN(C(=O)C1=COCCO1)c1nc2cc(C)cc(C)c2s1.Cl,-69
23,CCc1ccc(OCc2nnc(SCC(=O)NCc3ccco3)o2)cc1,-55.2

row,SMILES,"hERG current change (%, negative = inhibition) at 10uM [%]"
1,O=C(NCc1ccco1)C1CC(=O)N(c2ccc(O)cc2)C1 (centres unmarked),-10.2
2,C[C@H](NCCc1ccc(O)cc1)[C@H](O)c1ccc(O)cc1.Cl,6.27
3,OC(CN1CCN(C(c2ccccc2)c2ccccc2)CC1)c1ccc(Br)cc1 (centres unmarked),-28.8
4,Cc1ccc(N=Nc2c(N)n[nH]c2N)cc1,24.5
5,CCOC(=O)C1=C(C)N(C)C(=S)NC1c1ccc(Cl)cc1 (centres unmarked),-21.5
6,CC(C)CCNC(=O)c1ccc2c(c1)ncn2C1CCCC1,-54.8
7,O=C(O)C(=O)O.O=[N+]([O-])c1ccc(S(=O)(=O)N2CCN(C3CCN(Cc4ccccc4)CC3)CC2)cc1,-78.2
8,COc1ccc(S(=O)(=O)Nc2cccc(-n3cnnn3)c2)cc1,1.11
9,Cc1ccc(S(=O)(=O)c2cc3c(=O)n4ccccc4nc3n(Cc3ccco3)c2=N)cc1C,-4.4
10,N#C/C(=C\c1ccc(N2CCOCC2)c([N+](=O)[O-])c1)c1nc2ccccc2[nH]1,-59.6
11,CNC(=O)CSc1nnc(-c2cccnc2)n1-c1ccc(C)cc1,13.6
12,CN(Cc1nc(-c2cccc(Cl)c2)no1)C1CCOCC1,-22.7
13,Fc1ccc2[nH]c3c(NCc4ccccc4)ncnc3c2c1,10.5
14,CCOC(=O)C1(Cc2cccc(OC)c2)CCN(Cc2cnc(N)nc2)CC1,-28.2
15,COc1ccccc1OC(=O)c1ccc(SC)cc1OC,-24
16,CC1CCCN(CCC(=O)Nc2ccccc2)C1.Cl (centres unmarked),12.2
17,CNS(=O)(=O)c1cccc(C(=O)NCC2(N3CCCCC3)CCCCC2)c1,-18.3
18,CCCCCCNS(=O)(=O)c1ccc(OC)c(OC)c1,-11
19,Cc1ccc(NC(=S)NC2CC3CCCC(C2)N3Cc2ccco2)cc1 (centres unmarked),-52.8
20,O=C(CSc1nc(=O)n(CCCN2CCOCC2)c2c1CCC2)Nc1cccc(F)c1,-37.4
21,CSc1cc(C)[nH]c(=O)n1,7.05
22,O=c1ccc(-c2ccc(S(=O)(=O)NCC3CCN(Cc4cccc(F)c4)CC3)s2)n[nH]1,-8.55
23,COc1cc(NC(=O)CN(C)S(=O)(=O)c2ccc(C)cc2)cc(OC)c1,-19.9

row,SMILES,"hERG current change (%, negative = inhibition) at 10uM [%]"
1,Cc1[nH]n(-c2ccc([N+](=O)[O-])cc2)c(=O)c1C=NCCN1CCN(C(=O)C(C)C)CC1,-64.2
2,CCSCCc1nnc(NC(=O)Nc2cccc(C(F)(F)F)c2)s1,15.2
3,CCCCC(=O)NC1(C(F)(F)F)C(=O)Nc2c1c(=O)n(C)c(=O)n2C (centres unmarked),-4.15
4,O=C(C1CCCN(S(=O)(=O)c2ccccc2)C1)N1CCN(c2ccccc2)CC1 (centres unmarked),-54.8
5,CCOC(=O)C1CN(S(=O)(=O)c2ccc(OC)cc2)c2cc(S(=O)(=O)CC)ccc2O1 (centres unmarked),-52
6,CCOC(=O)c1cnc2c(C)c(Cl)ccc2c1N1CCN(CC)CC1.Cl,-29.5
7,COc1ccc(-n2c(SCC(=O)Nc3nccs3)nnc2-c2ccccc2)cc1,-62.5
8,COc1cc(C(=O)N2CCN(C(=O)c3cc(-c4ccc(Br)cc4)n[nH]3)CC2)cc(OC)c1OC,-73.3
9,O=C(COC(=O)c1cccnc1Nc1ccccc1F)NCCN1C(=O)CSC1=O,-27.7
10,CCN(CC)CCN(C(=O)C1=COCCO1)c1nc2cc3c(cc2s1)OCO3.Cl,-72
11,Cn1c(SCC2CCCO2)nnc1-c1ccc([N+](=O)[O-])cc1 (centres unmarked),-63.8
12,Cc1cccn2c(=O)c3cc(C(=O)NC4CCCCCC4)sc3nc12,9.51
13,Cc1cc(C)cc(NC(=O)CCCN2C(=O)C(c3ccccc3)Oc3cccnc32)c1 (centres unmarked),-1.03
14,COCc1cc(=O)[nH]c(Sc2c(-c3ccccc3)c3ccc(Cl)cc3[nH]c2=O)n1,20.4
15,COc1ccc(-c2ccc(SCC(=O)c3ccccc3)nn2)cc1OC,-15.7
16,Cc1ccc(C(C)C)c(OCC(=O)Nc2ccc3c(c2)nc(CCN2CCCCC2)n3C)c1,-75.8
17,CCOC(=O)c1c(NC(=O)COC(=O)Cc2n[nH]c(=O)c3ccccc23)sc(C(=O)N(C)C)c1C,-2.24
18,O=C(COc1cc2oc(=O)c3c(c2cc1Cl)CCC3)Nc1cccnc1,6.03
19,Cc1cc(C)c(NC(=O)COC(=O)C2CCCCC2)c(C)c1,4.87
20,OC(CNCc1ccc(F)cc1)(c1ccc(F)cc1)c1ccc(F)cc1,-33.7
21,O=C(c1ccc(Br)o1)N1CCN(c2ccccc2F)CC1,-4.94
22,Cc1nn(Cc2ccccc2)c(C)c1C(=O)O,-19.1
23,C=CCN1C(=O)c2ccc(C(=O)OCC(=O)N3CCN(c4ccccc4)CC3)cc2C1=O,7.02

row,SMILES,"hERG current change (%, negative = inhibition) at 10uM [%]"
1,CN(CC(=O)Nc1ccc(F)cc1)C(=O)COc1ncnc2ccccc12,-19.3
2,COc1ccc(OC)c(N(CC(=O)NCCSC2CCCCC2)S(=O)(=O)c2ccccc2)c1,16
3,CCN1/C(=C2\C(=O)N(C)C(=S)N2C)C=Cc2cc(C)ccc21,-33.4
4,Cc1ccccc1NC(=S)Nc1ccc(Br)cc1,-6.93
5,O=C(NCc1ccccc1Cl)C1CCN(S(=O)(=O)N2CCCCC2)CC1,1.33
6,CCN(CC)C(=O)C(=O)c1ccn(-c2c(C)csc2C(=O)OC)c1,-9.5
7,CCc1nc(N2CCN(C(C)=O)CC2)c(C#N)c2c1COC(C)(C)C2,-0.704
8,N#CCSc1nnc(C2CCCCC2)n1-c1ccccc1,4.45
9,O=C(NCc1ccccc1Cl)C1CCN(S(=O)(=O)c2cccs2)CC1,-63.4
10,COc1cc(OC)c2c(C)cc(=O)oc2c1,15.4
11,N#Cc1cc2ccccc2nc1SCC(=O)NC1CC1,4.58
12,COc1ccc(CN2C(=O)c3cccnc3C2=O)cc1S(=O)(=O)N(C)Cc1ccco1,-13.3
13,Cc1oc(-c2cccc3ccccc23)nc1CN1CCN(c2ncnc3ccccc23)CC1,-11.9
14,O=c1cc(CN2CCN(S(=O)(=O)c3ccccc3[N+](=O)[O-])CC2)nc2sccn12,-53.7
15,COC(=O)C1(CC2CC(c3ccccc3)=NO2)CCN(C(=O)OC(C)(C)C)CC1 (centres unmarked),-11.4
16,CCN1CCN(C(=O)COc2cc(=O)n(CC)c3ccccc23)CC1,-2.67
17,O=C(O)/C=C/C(=O)N1CCN(c2ccccc2F)CC1,7.85
18,O=C(Nc1cccc(Cl)c1)NC1CCCCC1,8.14
19,CC(=O)O[C@@H]1/C=C/[C@](C)(O)C[C@@H](C)C/C=C/[C@H]2[C@H](O)C(C)=C(C)[C@H]3[C@H](Cc4ccccc4)NC(=O)[C@@]123,-15.4
20,COc1cc(NC(=O)CSCc2ccc(Cl)cc2)c(C(=O)O)cc1OC,13.6
